Laboratory results: PubChem BioAssay
Calls of active or inactive are those of the source. No rule for the calls is given here.

target: Pantothenate synthetase (Mycobacterium tuberculosis (strain ATCC 25618 / H37Rv)) (UniProt P9WIL5); assay: Coupled enzyme confirmation of inhibitors against recombinant Mtb PanC (AID 375); settings: coupled enzyme assay; at 10 µM, hits give high values;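 also: 0% = full reaction with vehicle and 100% = no enzyme background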
Sequence (P9WIL5 whole entry, looked up): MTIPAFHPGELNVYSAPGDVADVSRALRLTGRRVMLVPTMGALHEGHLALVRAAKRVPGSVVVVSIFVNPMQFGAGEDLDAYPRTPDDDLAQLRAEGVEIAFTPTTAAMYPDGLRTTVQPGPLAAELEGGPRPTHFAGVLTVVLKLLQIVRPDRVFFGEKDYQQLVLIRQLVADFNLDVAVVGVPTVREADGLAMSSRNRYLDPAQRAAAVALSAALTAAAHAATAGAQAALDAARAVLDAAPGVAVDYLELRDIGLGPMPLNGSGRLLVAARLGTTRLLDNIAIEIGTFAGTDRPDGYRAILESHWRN

SMILES	inhibition
NS(=O)(=O)c1ccc(CCNC(=O)CCC2COc3ccccc3O2)cc1 (stereo not given)	0% (inactive)
COc1cccc(NC(=O)CSc2nnc(Cc3cccn3C)n2-c2ccc(F)cc2)c1	4% (inactive)
CCCCn1c(SCC(=O)Nc2ccc(OC)cc2)nc2ccc(N3CCOCC3)cc2c1=O	0% (inactive)
Cc1ccc(-c2nnn(CC(=O)N(CC3CCCO3)C(C(=O)NC(C)(C)C)c3ccc(F)cc3)n2)o1 (stereo not given)	6% (inactive)
CCOC(=O)c1ccc(NC(=O)CC2SC(=NC)N(C)C2=O)cc1 (stereo not given)	2% (inactive)
Cc1nnc(SCC(=O)Nc2ccc(Br)cn2)[nH]c1=O	1% (inactive)
O=c1c2ccccc2nc(SCc2nc(-c3ccccc3)no2)n1-c1ccc(F)cc1	0% (inactive)
Cc1ccc(-n2c3c(cc(C(=O)NCCCN4CCOCC4)c2=O)C(=O)CC(C)(C)C3)cc1	0% (inactive)
CC(C(=O)N1CCCCC1)n1ncn2cccc2c1=O (stereo not given)	0% (inactive)
CC1=C(C(=O)OCC(C)C)C(c2cc3c(cc2Br)OCO3)NC(=O)N1C (stereo not given)	0% (inactive)
COc1ccc(N2C(N)=C(C#N)C(c3cccnc3)C3=C2CC(C)(C)CC3=O)cc1 (stereo not given)	0% (inactive)
O=C(CSc1nnc2ccccn12)c1ccccc1	0% (inactive)
O=C(Cn1[nH]c(=O)c2ccccc2c1=O)OCC(=O)N1CCCc2ccccc21	5% (inactive)
O=C(O)C1CCCCC1C(=O)NCCc1ccccc1 (stereo not given)	0% (inactive)
Cc1ccc(S(=O)(=O)N2CCCN(S(=O)(=O)C3CCS(=O)(=O)C3)CC2)cc1 (stereo not given)	2% (inactive)
Cc1cc(C)n(-c2nc3c(c(=O)n(Cc4ccc(Cl)c(Cl)c4)c(=O)n3C)n2C)n1	1% (inactive)
CCOC(=O)N1CCN(C(=O)c2n[nH]c(=O)c3ccccc23)CC1	2% (inactive)
O=C(O)CCNC(=O)c1ccccc1	3% (inactive)
COc1cccc(C(=O)Nc2cc(NC(=O)c3ccco3)ccc2OC)c1	3% (inactive)
NC(=O)C1CCN(CC(=O)N2c3ccccc3CCc3ccccc32)CC1	0% (inactive)

SMILES	inhibition
Cc1ccc(S(=O)(=O)N2CCCC2C(=O)n2nc(C)cc2C)cc1 (stereo not given)	0% (inactive)
CCCNS(=O)(=O)c1ccc(OCC(=O)Nc2ccccc2F)cc1	0% (inactive)
O=C(O)CCC(=O)NC1CCCCC1NC(=O)CCC(=O)O (stereo not given)	0% (inactive)
c1ccc(-c2cc(-c3nc(-c4ccccn4)no3)c3ccccc3n2)cc1	0% (inactive)
CC1(C)CC(=O)CC(=Nc2ccc(C(=O)O)cc2)C1	8% (inactive)
CCN1CCN(C(c2ccc(F)cc2)c2nnnn2Cc2cccs2)CC1 (stereo not given)	0% (inactive)
CC1CN(c2nc3ccccc3nc2C(C#N)C(=O)OC2CCCCC2)CC(C)O1 (stereo not given)	2% (inactive)
CC(C)Cc1nnc(NC(=O)CCC(=O)N2CCOCC2)s1	0% (inactive)
CCOc1ccc(-n2c(C)nc3c(cnn3-c3ccc(Cl)cc3)c2=O)cc1	4% (inactive)
O=C(CSc1nnnn1Cc1ccccc1)Nc1ccc2c(c1)OCO2	1% (inactive)
Cc1ccc(C(=O)Nc2c(C(=O)N3CCOCC3)cnn2-c2ccccc2)cc1	0% (inactive)
CN(C)CC(=O)N1c2ccccc2CCc2ccc(NC(=O)c3ccc(N)cc3)cc21	0% (inactive)
O=C(CN1C(=O)c2ccccc2S1(=O)=O)NCc1ccccc1Cl	0% (inactive)
Cn1c(=O)c2c(nc(NCCNC(=O)c3ccco3)n2Cc2ccccc2Cl)n(C)c1=O	0% (inactive)
COc1ccc2cc3cc(C(=O)NCC4CCCO4)oc3nc2c1 (stereo not given)	3% (inactive)
COc1cccc2cc(C(=O)OC3CCN(C)CC3)c(=O)oc12	9% (inactive)
COc1ccc2[nH]c(=O)c(CN(CCO)S(=O)(=O)c3ccc4c(c3)OCCO4)cc2c1	0% (inactive)
CCOC(=O)c1cccnc1SCC(=O)NC(C)CC (stereo not given)	0% (inactive)
CC1Cc2ccccc2N1S(=O)(=O)c1cccc(C(=O)OCC(=O)NC2CCS(=O)(=O)C2)c1 (stereo not given)	0% (inactive)
CC1(C)Cc2cccc(OCC(=O)O)c2O1	5% (inactive)
